Source: PubChem BioAssay (NCATS)
Inconclusive results are not listed. Where a call stands in place of a potency, no number is given. Activity calls are given as the source filed them. Calls come from the whole dose curve; as a rule, active = well fitted inhibition curve with a large enough effect; inconclusive = small, poorly fitted or top-dose-only effect; inactive = flat fitted curve, though single readings scatter. Non-standard residues stand in square brackets, D forms with d. Residues, ends and D or L forms follow the SMILES beside them. *: point of attachment. Nva = CCC[C@H](N)C(=O)O; Cbz = O=C(OCc1ccccc1)*

test system: Zika virus NS2B-NS3 protease; experiment: Primary screen GU AMC qHTS for Zika virus inhibitors (AID 1347154); conditions: Zika NS2B-NS3 unlinked protease, AMC fluorogenic substrate; series mostly up to 54.1 µM; note: nearly all actives have a fitted effect of over 70% in size
Text: Avindra Nath, Ph.D., National Institute of Neurological Disorders and Stroke (NINDS), Bethesda, MD
Radhakrishnan Padmanabhan, Ph.D., Georgetown University (GU), Washington D.C.
Zika Virus causes congenital defects, including microcephaly and is associated with Guillain-Barre syndrome, eningoencephalitis and myelitis in infected adult. […] Using a target-based approach, we hope to establish a screening paradigm to uncover novel, cell-active NS2B-NS3 protease (Zika Virus) specific inhibitors from NCATS' collection of small molecules using qHTS.
Early Translation Branch (ETB)
National Center for Advancing Translational Sciences (NCATS), Rockville, MD
National Institute of Health (NIH), Bethesda, Maryland
Padmanabhan lab provided the NS2B hydrophilic domain and NS3 protease domain in a noncovalent complex used for the unlinked assay. Control compound aprotinin is obtained from Thermo Scientific (#78432; Waltham, Massachusetts). NS2B-NS3 AMC substrate (Bz-Nle-Lys-Arg-Arg-AMC; Nle-KRR-AMC) purchased from Bachem (#I-1995; Torrance, CA). Ac-VKTGKR-AMC purchased from Genscript or Bachem, Ac-FAAGKR-AMC purchased from Genscript, Ac-GLVKRR-AMC purchased from Genscript, Ac-LKKR-AMC purchased from Genscript.
GU AMC unlinked NS2B-NS3 protease qHTS protocol
Briefly, 3 microL of Zika virus unlinked NS2B-NS3 protease (25 nM for linked final concentration), in assay buffer (10 mM Tris-HCl pH 8.0 with 0.01% Tween 20) was dispensed into a 1,536-well solid-bottom black plate (Greiner Bio One, Monroe, NC). […] Plates were then read immediately on a ViewLux High-throughput CCD imager (PerkinElmer, Waltham, MA) equipped with standard UV fluorescence optics (340(30) nm excitation, 450(20) nm emission) then incubated (room temperature, protected from light) for 15 minutes (~20% conversion). The change in fluorescence intensity over the 15-minute reaction period was normalized against no-inhibitor and no-enzyme controls and the resulting percent inhibition data were fitted to a 4-parameter Hill equation. Aprotinin was used as the intraplate control.
Potency is the fitted concentration of half-maximal effect.

| SMILES | Potency | activity change, negative = inhibition |
| --- | --- | --- |
| COc1ccc(S(=O)(=O)Nc2cccnc2Nc2ccc(O)cc2)cc1 | inactive | – |
| N=c1ccn2c(n1)O[C@H]1[C@@H](O)[C@@H](CO)O[C@H]12 | inactive | – |
| COc1ccc(CCC(=O)c2c(O)cc(O[C@@H]3O[C@H](CO)[C@@H](O)[C@H](O)[C@@H]3O[C@@H]3O[C@@H](C)[C@H](O)[C@@H](O)[C@@H]3O)cc2O)cc1O | inactive | – |
| C[C@]12CCC(=O)C=C1[C@@H]1CC1[C@H]1[C@H]3[C@@H]4C[C@H]4[C@@]4(CCC(=O)O4)[C@@]3(C)CC[C@H]12 (stereo not given in full) | inactive | – |
| CN[C@@H]1C[C@H]2O[C@@](C)([C@H]1OC)n1c3ccccc3c3c4c(c5c6ccccc6n2c5c31)C(=O)N[C@H]4O | 21.5 µM (active) | – |
| CC(C)(C)[C@H](NC(=O)c1ccc(N)c(Cl)c1)C(=O)N1CCC[C@@H]1C(=O)N[C@H](C#N)CC(=O)O | – | 6.17% [at 6.83 µM] (inactive) |
| Nc1nc2c(c(=O)[nH]1)N(C=O)[C@H](CNc1ccc(C(=O)N[C@@H](CCC(=O)O)C(=O)O)cc1)CN2 | inactive | – |
| OC[C@@H](O)[C@@H](O)[C@H](O)[C@@H](O)CO | inactive | – |
| Cn1cc(C2=C(c3c4n(c5ccccc35)CCC(CN)C4)C(=O)NC2=O)c2ccccc21 (stereo not given) | inactive | – |
| C=CC(=O)Nc1ccc2ncnc(Nc3ccc(OCc4cccc(F)c4)c(Cl)c3)c2c1 | inactive | – |
| CN1CCCN(C(=O)c2cccc(-c3ccc(C=C4C(=O)Nc5ccc(Cl)cc54)o3)c2)CC1 | inactive | – |
| FC(F)c1nc2ccccc2n1-c1nc(N2CCOCC2)nc(N2CCOCC2)n1 | inactive | – |
| Nc1ccc(C(=O)Nc2cccc(-c3nc(N4CCOCC4)c4oc5ncccc5c4n3)c2)cn1 | inactive | – |
| CC(O)(C#Cc1ccc2c(c1)N(c1nc(N)ncc1Cl)CC2)c1nccs1 (stereo not given) | inactive | – |
| COc1cc([C@@H]2c3cc4c(cc3[C@@H](O[C@@H]3O[C@@H]5CO[C@@H](c6cccs6)O[C@@H]5[C@H](O)[C@@H]3O)[C@H]3COC(=O)[C@H]23)OCO4)cc(OC)c1O | inactive | – |
| Nc1ccn(C[C@@H](CO)OCP(=O)(O)O)c(=O)n1 | inactive | – |
| C[C@H]1O[C@H](O[C@H]2[C@H](O)[C@@H](O)[C@@H](O[C@H]3[C@H](O)[C@@H](O)C(O)O[C@H]3CO)O[C@H]2CO)[C@H](O)[C@@H](O)[C@H]1N[C@H]1C=C(CO)[C@@H](O)[C@H](O)[C@@H]1O (stereo not given in full) | inactive | – |
| C[C@@]12C(=O)OC(=O)[C@@]1(C)C1CCC2O1 | inactive | – |
| Cc1nc(NC(=O)N2CCC[C@@H]2C(N)=O)sc1-c1ccnc(C(C)(C)C(F)(F)F)c1 | inactive | – |
| C[C@H](NC(=O)[C@@H](O)c1cc(F)cc(F)c1)C(=O)N[C@@H]1C(=O)N(C)c2ccccc2-c2ccccc21 | inactive | – |

| SMILES | Potency | activity change, negative = inhibition |
| --- | --- | --- |
| c1cc(CN2CCCNCCNCCCNCC2)ccc1CN1CCCNCCNCCCNCC1 | inactive | – |
| CC(=O)[C@]1(O)Cc2c(O)c3c(c(O)c2[C@@H](O[C@H]2C[C@H](N)[C@@H](O)[C@H](C)O2)C1)C(=O)c1ccccc1C3=O | inactive | – |
| CCOC(=O)[C@@H](N)Cc1ccc(-c2cc(O[C@H](c3ccc(Cl)cc3-n3ccc(C)n3)C(F)(F)F)nc(N)n2)cc1 | inactive | – |
| CCOC(=O)N1CCN([N+]([O-])=NOc2ccc([N+](=O)[O-])cc2[N+](=O)[O-])CC1 | inactive | – |
| CC(=O)ON=C1C(c2c(O)[nH]c3cc(Br)ccc23)=Nc2ccccc21 | inactive | – |
| CC(=O)NC(CS)C(=O)O (stereo not given) | inactive | – |
| C[C@@H](Cc1cc2c(c(C(N)=O)c1)N(CCCO)CC2)NCCOc1ccccc1OCC(F)(F)F | inactive | – |
| COc1ccc(C(C)=O)c(O)c1 | inactive | – |
| C#C[C@]1(O)CC[C@@H]2[C@@H]3CCc4cc(O)ccc4[C@H]3CC[C@@]21C | inactive | – |
| OC[C@H]1OC(O)C[C@@H](O)[C@H]1O (stereo not given in full) | inactive | – |
| CCS(=O)(=O)Nc1ccc2[nH]c(O)c(C(=Nc3ccc(CN4CCCCC4)cc3)c3ccccc3)c2c1 | inactive | – |
| Cc1cnc(NC(=O)Nc2cc(Br)c(C)cc2OC[C@@H]2CNCCO2)cn1 | inactive | – |
| CC(C=CC=C(C)C=CC1=C(C)CCCC1(C)C)=CC=CC=C(C)C=CC=C(C)C=CC1=C(C)CCCC1(C)C | inactive | – |
| CN[C@H]1[C@@H](O)[C@@H]2O[C@@H]3O[C@H](C)CC(=O)[C@]3(O)O[C@@H]2[C@@H](NC)[C@H]1O | inactive | – |
| CCC[C@@H](C=O)NC(=O)[C@H](CC(C)C)NC(=O)[C@H](CC(C)C)NC(=O)OCc1ccccc1 (Cbz-Leu-Leu-[Nva]-aldehyde) | inactive | – |
| CCc1cnn2c(NCc3ccc[n+]([O-])c3)cc(N3CCCC[C@@H]3CCO)nc12 | inactive | – |
| Cc1ccc(-n2[nH]c(C)c(N=Nc3cccc(-c4cccc(C(=O)O)c4)c3O)c2=O)cc1C | 19.2 µM (active) | – |
| COc1ccc(S(=O)(=O)Nc2cc(-c3c(O)ccc4ccccc34)c(O)c3ccccc23)cc1 | 24.1 µM (active) | – |
| Cn1c(Nc2ccc(C(F)(F)F)cc2)nc2cc(Oc3ccnc(-c4ncc(C(F)(F)F)[nH]4)c3)ccc21 | inactive | – |
| C=C(C)[C@@H]1CC[C@]2(C(=O)O)CC[C@]3(C)[C@H](CC[C@@H]4[C@@]5(C)CC[C@H](O)C(C)(C)[C@@H]5CC[C@]43C)[C@@H]12 | inactive | – |
